# Measurements as given in the supplement of paper PMC8728848.
# The sample as a whole holds a higher share of the strongest signals than the screen did.
# B1: rAAL-H59Q (Agrocybe aegerita), Q6WY08 (protein)
# chain: MQGVNIYNISAGTSVDLAAPVTTGDIVTFFSSALNLNAGAGNPNNTTLNLFAENGAYLLQIAFRLQENVIIFNSRQPDGPWLVEQRVSDVANQFAGIDGKAMVTVFDHGDKYQVVINEKTVIQYTKQISGLTLSLSYNATEETSIFSTVVEAVTYTGLALEHHHHHH
# Assays:
# Experiment in all cases: glycan array binding signal (z-score within array); higher = stronger binding
# Conditions in all cases: glycan notation: IUPAC condensed, linker removed; mutation: H59Q
# Gal3S4S(b1-4)GlcNAc = molecular target: Gal3S4S(b1-4)GlcNAc
# Outline: (§1)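 The binding signal is a Z-score computed within each array and averaged over linkers. Arrays of the same protein sequence at different concentrations or buffers were also averaged together. Data originate from 3228 arrays in the Consortium for Functional Glycomics database, kept only where the protein sequence was available.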
# Gal3S6S(b1-4)GlcNAc6S = molecular target: Gal3S6S(b1-4)GlcNAc6S
# Outline: as §1
# Gal6S(b1-3)GlcNAc6S = molecular target: Gal6S(b1-3)GlcNAc6S
# Outline: as §1
# Gal6S(b1-4)GlcNAc = molecular target: Gal6S(b1-4)GlcNAc
# Outline: as §1
# Gal6S(b1-4)GlcNAc6S = molecular target: Gal6S(b1-4)GlcNAc6S
# Outline: as §1
# GalNAc(b1-4)GlcNAc6S = molecular target: GalNAc(b1-4)GlcNAc6S
# Outline: as §1
# GlcA(b1-6)Gal = molecular target: GlcA(b1-6)Gal
# Outline: as §1
# [1] = molecular target: GlcA3S(b1-3)Gal(b1-4)GlcNAc(b1-2)Man
# Outline: as §1
# [2] = molecular target: GlcA3S(b1-3)Gal(b1-4)GlcNAc(b1-3)Gal(b1-4)Glc
# Outline: as §1
# [3] = molecular target: GlcNAc(a1-4)Gal(b1-4)GlcNAc(b1-3)Gal(b1-4)Glc
# Outline: as §1
# [4] = molecular target: GlcNAc(b1-2)Man(a1-3)[GlcNAc(b1-2)Man(a1-6)]Man(b1-4)GlcNAc(b1-4)[Fuc(a1-6)]GlcNAc
# Outline: as §1
# [5] = molecular target: GlcNAc(b1-2)[GlcNAc(b1-4)]Man(a1-3)[GlcNAc(b1-4)][GlcNAc(b1-2)Man(a1-6)]Man(b1-4)GlcNAc(b1-4)GlcNAc
# Outline: as §1
# [6] = molecular target: Man(a1-2)Man(a1-3)[Man(a1-6)]Man(a1-6)[Man(a1-2)Man(a1-3)]Man(b1-4)GlcNAc(b1-4)GlcNAc
# Outline: as §1
# [7] = molecular target: Man(a1-3)[Man(a1-6)]Man(b1-4)GlcNAc(b1-4)GlcNAc
# Outline: as §1
# [8] = molecular target: Neu5Ac(a2-3)Gal(b1-3)GalNAc6S
# Outline: as §1
# [9] = molecular target: Neu5Ac(a2-3)Gal(b1-3)GlcNAc(b1-2)Man(a1-3)[GlcNAc(b1-4)][Neu5Ac(a2-3)Gal(b1-3)GlcNAc(b1-2)Man(a1-6)]Man(b1-4)GlcNAc(b1-4)GlcNAc
# Outline: as §1
# [10] = molecular target: Neu5Ac(a2-3)Gal(b1-4)GlcNAc(b1-2)Man
# Outline: as §1
# [11] = molecular target: Neu5Ac(a2-3)Gal(b1-4)GlcNAc(b1-2)[Neu5Ac(a2-3)Gal(b1-4)GlcNAc(b1-4)]Man(a1-3)[GlcNAc(b1-4)][Neu5Ac(a2-3)Gal(b1-4)GlcNAc(b1-4)Man(a1-6)]Man(b1-4)GlcNAc(b1-4)GlcNAc
# Outline: as §1
# [12] = molecular target: Neu5Ac(a2-3)Gal(b1-4)GlcNAc(b1-3)GalNAc
# Outline: as §1
# [13] = molecular target: Neu5Ac(a2-3)Gal(b1-4)[Fuc(a1-3)]GlcNAc(b1-3)GalNAc
# Outline: as §1
# [14] = molecular target: Neu5Ac(a2-3)[GalNAc(b1-4)]Gal(b1-4)GlcNAc(b1-3)GalNAc
# Outline: as §1
# [15] = molecular target: Neu5Ac(a2-6)Gal(b1-4)GlcNAc(b1-2)Man(a1-3)[Man(a1-6)]Man(b1-4)GlcNAc(b1-4)GlcNAc
# Outline: as §1
# [16] = molecular target: Neu5Ac(a2-6)GalNAc(b1-4)GlcNAc
# Outline: as §1
# [17] = molecular target: Neu5Ac(a2-8)Neu5Ac(a2-3)Gal(b1-3)GalNAc(b1-4)[Neu5Ac(a2-8)Neu5Ac(a2-3)]Gal(b1-4)Glc
# Outline: as §1
# Neu5Gc(a2-6)GalNAc = molecular target: Neu5Gc(a2-6)GalNAc
# Outline: as §1
# [18] = molecular target: Neu5Gc(a2-8)Neu5Gc(a2-6)Gal(b1-4)GlcNAc
# Outline: as §1
# [19] = molecular target: Neu5Gc(b2-6)Gal(b1-4)GlcNAc
# Outline: as §1
binder,measurement,setting,value
B1,glycan array binding signal (z-score),Gal3S4S(b1-4)GlcNAc,-0.119
same,glycan array binding signal (z-score),Gal3S6S(b1-4)GlcNAc6S,0.071
same,glycan array binding signal (z-score),Gal6S(b1-3)GlcNAc6S,-0.113
same,glycan array binding signal (z-score),Gal6S(b1-4)GlcNAc,-0.086
same,glycan array binding signal (z-score),Gal6S(b1-4)GlcNAc6S,-0.14
same,glycan array binding signal (z-score),GalNAc(b1-4)GlcNAc6S,-0.023
same,glycan array binding signal (z-score),GlcA(b1-6)Gal,-0.064
same,glycan array binding signal (z-score),[1],19.6
same,glycan array binding signal (z-score),[2],12.1
same,glycan array binding signal (z-score),[3],-0.059
same,glycan array binding signal (z-score),[4],-0.07
same,glycan array binding signal (z-score),[5],-0.055
same,glycan array binding signal (z-score),[6],-0.093
same,glycan array binding signal (z-score),[7],-0.085
same,glycan array binding signal (z-score),[8],-0.117
same,glycan array binding signal (z-score),[9],-0.066
same,glycan array binding signal (z-score),[10],-0.03
same,glycan array binding signal (z-score),[11],-0.016
same,glycan array binding signal (z-score),[12],-0.092
same,glycan array binding signal (z-score),[13],0.246
same,glycan array binding signal (z-score),[14],-0.084
same,glycan array binding signal (z-score),[15],0.009
same,glycan array binding signal (z-score),[16],-0.112
same,glycan array binding signal (z-score),[17],-0.103
same,glycan array binding signal (z-score),Neu5Gc(a2-6)GalNAc,-0.145
same,glycan array binding signal (z-score),[18],-0.072
same,glycan array binding signal (z-score),[19],-0.027
